Measured values from PubChem BioAssay.
The source made the active and inactive calls. Unless noted, how the calls were made is not given here.

What was measured:
[1] = resazurin metabolic signal in HepG2 cells – cell-based, resazurin fluorescence, 24 h, PK04 Diversity Set, profiling panel (AID 1172); conditions: HepG2 viability, higher = more signal
[2] = budding yeast growth changes without added modifier – OD600, strain BY4716, 24 h, basal condition, primary screen (AID 1173); conditions: S. cerevisiae BY4716 growth, OD600, 24 h; higher = more signal, called active from +8 up or from −8 down
[3] = viability profiling in MM1S myeloma cells – cell-based, resazurin fluorescence, basal, 24 h, PK04 Diversity Set, profiling panel (AID 1174); conditions: higher = more signal, called active from +8 up or from −8 down;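 further: MM1S multiple myeloma cell line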
[4] = target: Dihydroorotate dehydrogenase (quinone), mitochondrial (Plasmodium falciparum (isolate 3D7)) (UniProt Q08210); assay: inhibition of P. falciparum DHODH – biochemical, C-terminal His tag, absorbance 600 nm, primary screen (AID 1175); conditions: PfDHODH enzyme, DCIP absorbance 600 nm; higher = more signal, called active from +8 up or from −8 down;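 further: recombinant parasite enzyme with a five histidine tag at its C terminus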
[5] = inhibition of PAO1 biofilm formation – strain PAO1, LB-PBS medium, absorbance 600 nm, primary screen (AID 1176); conditions: P. aeruginosa PAO1 growth/biofilm, A600, 12 h; higher = more signal
[6] = growth modulation of vineyard yeast isolate – strain RM11-1a, OD600, basal, 24 h, primary screen (AID 1177);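 further: cultures grown under basal conditions with no added stressor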; conditions: S. cerevisiae RM11-1a growth, OD600, 24 h; higher = more signal, called active from +8 up or from −8 down
[7] = growth of efflux-deficient E. coli DRC39 – strain DRC39, OD650, 24 h, E. coli filamentation inducers, primary screen (AID 1178);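 further: growth measured as culture turbidity by optical density at 650 nm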; conditions: E. coli DRC39 acrAB, higher = more signal, called active from +8 up or from −8 down
[8] = growth of efflux-deficient E. coli DRC39 – strain DRC39, OD650, 48 h, E. coli filamentation inducers, primary screen (AID 1179);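 further: screen aims at cell division blockers that make cells filament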; conditions: E. coli DRC39 delta-acrAB growth, higher = more signal, called active from +8 up or from −8 down
[9] = viability profiling in RPMI8226 myeloma cells – cell-based, resazurin fluorescence, basal, 24 h, PK04 Diversity Set, profiling panel (AID 1180); conditions: higher = more signal;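 further: RPMI8826 multiple myeloma cell line at 5000 cells per well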
[10] = target: E3 ubiquitin-protein ligase XIAP (Homo sapiens) (UniProt P98170); assay: small molecules binding XIAP protein – biophysical, small-molecule microarray, fluorescence 635 nm, primary screen (AID 1181); conditions: higher = more signal;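 further: score merges 667 nm emission and signal to noise over triplicate slides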
[11] = system: XIP peptide (Xip251-270) binding; assay: XIP fragment 251-270 binding compounds – biochemical, small-molecule microarray, fluorescence 635/667 nm, 0.1 µg/mL protein, primary screen (AID 1182); conditions: fluorescent protein binding, 635 nm, higher = more signal, called active from +8 up or from −8 down
XIP peptide (Xip251-270) = assay: compounds binding XIP fragment 251-270 – biochemical, small-molecule microarray, fluorescence 635/667 nm, 0.5 µg/mL protein, primary screen (AID 1183); conditions: fluorescence 635 nm, higher = more signal
[12] = blood-stage malaria parasite viability loss – strain 3D7, DAPI fluorescence, 100 nL, primary screen (AID 1184);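 further: parasites grown inside human red blood cells in medium with human serum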; conditions: P. falciparum 3D7 growth, 3 d, higher = more signal
[13] = target: Homeobox protein Hox-A13 (Mus musculus) (UniProt Q62424); assay: disruptors of Hoxa13 oligonucleotide interaction – biochemical, fluorescence polarization, labeled oligonucleotide, primary screen (AID 1185); conditions: Hoxa13:DNA binding, 15 min, higher = more signal, called active from +8 up or from −8 down
[14] = blockers of DNA damage checkpoint Chk1 activation – imaging, HeLa, hydroxyurea, phospho-Chk1 antibody, percent positive cells, primary screen (AID 1186); conditions: hydroxyurea-induced phospho-Chk1 immunofluorescence imaging, higher = more signal
[15] = blockers of DNA damage checkpoint Chk1 activation – imaging, HeLa, hydroxyurea, phospho-Chk1 nuclear intensity, primary screen (AID 1187); conditions: hydroxyurea-induced phospho-Chk1 immunofluorescence imaging, higher = more signal

Chain of Homeobox protein Hox-A13 (Mus musculus) (Q62424 whole entry, looked up): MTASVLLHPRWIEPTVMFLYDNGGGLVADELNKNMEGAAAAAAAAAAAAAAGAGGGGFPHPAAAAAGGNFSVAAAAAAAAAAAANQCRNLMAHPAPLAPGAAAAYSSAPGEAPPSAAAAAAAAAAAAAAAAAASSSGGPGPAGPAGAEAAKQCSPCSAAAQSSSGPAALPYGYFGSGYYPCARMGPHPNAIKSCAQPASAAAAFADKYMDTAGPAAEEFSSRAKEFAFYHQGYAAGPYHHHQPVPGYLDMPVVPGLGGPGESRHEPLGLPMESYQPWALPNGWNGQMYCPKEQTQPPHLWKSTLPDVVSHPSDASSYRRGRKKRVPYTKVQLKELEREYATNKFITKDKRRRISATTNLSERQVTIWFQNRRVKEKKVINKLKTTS
Chain of E3 ubiquitin-protein ligase XIAP (Homo sapiens) (P98170 whole entry, looked up, the tested form may be a part): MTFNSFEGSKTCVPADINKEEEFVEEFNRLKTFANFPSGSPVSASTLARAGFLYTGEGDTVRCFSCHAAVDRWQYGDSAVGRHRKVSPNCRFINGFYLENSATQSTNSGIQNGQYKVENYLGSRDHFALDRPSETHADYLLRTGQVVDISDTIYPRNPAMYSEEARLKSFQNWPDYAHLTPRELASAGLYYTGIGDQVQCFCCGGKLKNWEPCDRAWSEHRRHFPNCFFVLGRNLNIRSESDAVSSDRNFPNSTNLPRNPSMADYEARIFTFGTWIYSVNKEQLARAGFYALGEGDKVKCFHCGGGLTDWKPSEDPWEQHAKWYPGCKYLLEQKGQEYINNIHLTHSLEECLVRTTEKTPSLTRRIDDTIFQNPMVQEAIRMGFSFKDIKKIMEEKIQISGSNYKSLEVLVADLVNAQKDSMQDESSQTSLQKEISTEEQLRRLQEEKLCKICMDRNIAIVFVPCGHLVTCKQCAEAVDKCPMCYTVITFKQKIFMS
Chain of Dihydroorotate dehydrogenase (quinone), mitochondrial (Plasmodium falciparum (isolate 3D7)) (Q08210 whole entry, looked up): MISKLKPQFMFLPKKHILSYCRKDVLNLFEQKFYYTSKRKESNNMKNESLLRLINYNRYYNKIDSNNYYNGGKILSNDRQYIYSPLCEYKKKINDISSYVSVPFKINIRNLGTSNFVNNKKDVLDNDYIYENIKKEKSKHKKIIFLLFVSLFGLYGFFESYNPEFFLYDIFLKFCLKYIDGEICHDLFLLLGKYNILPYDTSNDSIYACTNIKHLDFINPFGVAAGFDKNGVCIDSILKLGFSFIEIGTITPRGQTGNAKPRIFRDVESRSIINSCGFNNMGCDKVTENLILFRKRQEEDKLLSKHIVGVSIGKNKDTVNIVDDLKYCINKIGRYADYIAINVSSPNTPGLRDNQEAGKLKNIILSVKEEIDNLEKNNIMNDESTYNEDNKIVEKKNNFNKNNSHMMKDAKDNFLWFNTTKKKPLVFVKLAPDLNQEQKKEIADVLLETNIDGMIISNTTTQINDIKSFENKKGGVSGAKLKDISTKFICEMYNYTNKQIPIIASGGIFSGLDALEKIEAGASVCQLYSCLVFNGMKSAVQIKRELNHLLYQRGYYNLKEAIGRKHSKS

SMILES	z-score [1]	z-score [2]	z-score [3]	composite z-score [4]	z-score [5]	z-score [6]	z-score [7]	z-score [8]	z-score [9]	composite z-score [10]	composite z-score [11]	composite z-score (XIP peptide (Xip251-270))	z-score [12]	z-score [13]	z-score [14]	z-score [15]
COCCOC(=O)N1C(=O)[C@@]2(c3cc(C#CCNC(N)=O)ccc31)[C@H](C(=O)N1CCCCCCC1)[C@H]1C(=O)O[C@H](c3ccccc3)[C@H](c3ccccc3)N1[C@@H]2c1ccc(O)cc1	-0.515	-0.129 (inactive)	-0.97 (inactive)	-0.376 (inactive)	0.0442 (inactive)	0.786 (inactive)	-0.5 (inactive)	-0.719 (inactive)	-0.928	0.0614	0.328 (inactive)	0.46	0.178	0.172 (inactive)	0.0004 (inactive)	0.132 (inactive)
C=C(C(=O)CC[C@H](OC(=O)c1cccnc1)c1cccc(OCCO)c1)C(C)C	0.0418	1.06 (inactive)	-1.16 (inactive)	0.612 (inactive)	-0.116 (inactive)	2.01 (inactive)	0.675 (inactive)	0.297 (inactive)	-1.36	-0.0117	0.24 (inactive)	0.183	-2.09	-3.82 (inactive)	-0.556 (inactive)	-0.453 (inactive)
C=CC[C@@H](OC(=O)Nc1ccc(OC)cc1)c1ccc(OCCO)cc1	-0.197	-3.85 (inactive)	-0.561 (inactive)	0.251 (inactive)	0.438 (inactive)	-0.373 (inactive)	0.411 (inactive)	-0.103 (inactive)	-0.365	0.206	0.456 (inactive)	-0.543	0.663	-5.86 (inactive)	-0.867 (inactive)	-0.431 (inactive)
CN(C)CCCCNC(=O)[C@H]1C[C@H]2C(=O)N3CCC[C@H]3C(=O)N2[C@H]1c1ccc(O)cc1	0.769	-0.659 (inactive)	0.949 (inactive)	-0.884 (inactive)	1.99 (inactive)	-0.35 (inactive)	-0.476 (inactive)	-0.565 (inactive)	-0.536	-0.192	-0.301 (inactive)	0.538	-1.25	-0.12 (inactive)	0.331 (inactive)	0.513 (inactive)
COc1ccc([Si](C)(C)[C@H]2[C@H](CC(=O)N3Cc4ccccc4C[C@H]3CO)O[C@@]3(C(=O)N(Cc4cccc(N5CCCCC5=O)c4)c4ccccc43)[C@@H]2C)cc1	-0.376	-0.704 (inactive)	-2.39 (inactive)	-0.614 (inactive)	1.42 (inactive)	0.662 (inactive)	-0.235 (inactive)	-0.435 (inactive)	-1.74	0.208	0.573 (inactive)	0.743	-1.62	-3.09 (inactive)	-0.507 (inactive)	-0.35 (inactive)
Cc1ccc(F)cc1S(=O)(=O)N[C@@H]1CCN(Cc2ccc(OC(C)C)cc2)C1	-0.917	-8.98 (active)	-2.09 (inactive)	-0.0588 (inactive)	-0.225 (inactive)	0.652 (inactive)	-20 (active)	-19.8 (active)	-0.945	-0.0794	-0.46 (inactive)	-0.701	-0.85	-5.27 (inactive)	0.239 (inactive)	1.54 (inactive)
O=C1NC(=O)C2C1C=CC(C(O)c1c(F)cccc1Cl)N2Nc1ccccn1 (centres undefined)	-1.73	1.19 (inactive)	-1.65 (inactive)	0.722 (inactive)	0.543 (inactive)	-0.0601 (inactive)	-0.883 (inactive)	-0.0739 (inactive)	-1.74	0.118	0.49 (inactive)	0.833	-0.362	-2.19 (inactive)	0.578 (inactive)	0.135 (inactive)
COC(=O)C1(Cc2ccccc2)C=C2C(=C(c3ccccc3)C(=O)C2C)CN1 (centres undefined)	-1.33	0.369 (inactive)	-2.99 (inactive)	-1.03 (inactive)	1.04 (inactive)	0.109 (inactive)	-1.25 (inactive)	-0.628 (inactive)	-1.78	-0.217	-0.401 (inactive)	0.691	-0.246	-9.2 (active)	0.222 (inactive)	0.532 (inactive)
COc1ccc(NN2C(C(O)c3ccccn3)C=CC3C(=O)N(C4CCCCC4)C(=O)C32)cc1 (centres undefined)	1.64	-0.774 (inactive)	0.583 (inactive)	1.25 (inactive)	0.574 (inactive)	0.219 (inactive)	-0.416 (inactive)	0.824 (inactive)	0.974	-0.308	-0.136 (inactive)	0.913	-0.408	-4.39 (inactive)	-0.773 (inactive)	-0.488 (inactive)
